According to PubChem BioAssay (NCATS):
Inconclusive results are not listed. Unmarked numbers belong to inactive results. Calls come from the whole dose curve; as a rule, active = well fitted cell-killing curve with a large enough effect; inconclusive = small, poorly fitted or top-dose-only effect; inactive = flat fitted curve, though single readings scatter.

Test: Cell Viability - LYMP2-008 (AID 980);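 note: cells exposed to compound for 24 h at 37 °C; nearly all actives have a fitted effect of over 60% in size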
Conditions: LYMP2-008 lymphoblastoid cell viability, qHTS; series mostly up to 92.2 µM; activity change, negative = cytotoxicity: at the top concentration
In short: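 Cells seeded at 2500/well and rested 5 hr at 37 C; compounds added over a concentration range and incubated 24 hr at 37 C; CellTiter-Glo added, 30 min at room temperature; luminescence read and AC50 fitted with Hill model.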
% is set by controls: 0 for no effect and ±100 for the full control effect.

Compound	activity change, negative = cytotoxicity [%]
CC=O	2.54
Cc1ccc(CO)cc1	2.02
Cc1cc([N+](=O)[O-])ccc1N	-7.6
Clc1cc(Cl)cc(Cl)c1	2.26
NC(=O)c1ccccc1[N+](=O)[O-]	-2.09
COc1ccc(N)c(C)c1	-4.24
Oc1cccc(Nc2ccccc2)c1	-10
O=C(O)c1cccc(Cl)c1Cl	0.174
Nc1cccc2c(=O)[nH][nH]c(=O)c12	-5.08
CCC(C)(C)C(=O)O	-5.07
ICCc1ccccc1	-14.3
FC(F)(F)c1cccc(Cl)c1	1.73
CCNS(=O)(=O)c1ccc(C)cc1	2.98
C=CC(=O)NC(C)C	-2.11
Cc1ccc2cccnc2c1	-12.6
CCCCCCO	-5.87
CC(C)(c1cc(Br)c(OCC(Br)CBr)c(Br)c1)c1cc(Br)c(OCC(Br)CBr)c(Br)c1 (centres undefined)	-11.3
CNc1ccccc1	1.73
Oc1c(Cl)ccc(Cl)c1Cl	4.49
CN(C)CCCNCCCN	-4
ClC/C=C/CCl	-26.9
CC(=C/C=C/C(C)=C/C=C/C=C(C)/C=C/C=C(C)/C=C/C(=O)O)/C=C/C(=O)O	-12.5
Cc1cccc(C(=O)O)c1	5.22
O=Cc1ccc(C(=O)O)cc1	6.2
NC(=O)/N=N/C(N)=O	-14.8
CC(=O)c1cccc([N+](=O)[O-])c1	-11.8
CNC(=O)c1ccccc1	2.82
O=[N+]([O-])c1cccc(C(F)(F)F)c1	1.9
NC(N)=S	-7.88

Test: Cell Viability - LYMP2-010 (AID 981);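 note: cells exposed to compound for 24 hours at 37 °C; nearly all actives have a fitted effect of over 55% in size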
Conditions: LYMP2-010 lymphoblastoid cell viability, qHTS; series mostly up to 92.2 µM; activity, negative = cytotoxicity: at the top concentration
In short: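 Steps: seed 2500 LYMP2-010 cells per well; incubate 5 hr at 37 C; add compound; incubate 24 hr at 37 C; add CellTiter-Glo, wait 30 min at room temperature; read luminescence. Concentration-response fitted to Hill equation for AC50.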

Compound	activity, negative = cytotoxicity [%]
CC=O	-3.56
Cc1ccc(CO)cc1	-0.631
Cc1cc([N+](=O)[O-])ccc1N	-6.9
Clc1cc(Cl)cc(Cl)c1	-3.52
Nc1nc2ccccc2[nH]1	-28.1
NC(=O)c1ccccc1[N+](=O)[O-]	-4.43
COc1ccc(N)c(C)c1	-8.49
O=C(O)c1cccc(Cl)c1Cl	3.7
O=C(O)CNC(=O)c1ccc(CO)o1	-7.35
Nc1cccc2c(=O)[nH][nH]c(=O)c12	-7.53
CCOc1cccc(N)c1	-21.6
CCC(C)(C)C(=O)O	-8.11
COc1ccc(OC)cc1	0.189
FC(F)(F)c1cccc(Cl)c1	-2.84
CCNS(=O)(=O)c1ccc(C)cc1	-5.3
CCOc1ccccc1N	-4.3
C=CC(=O)NC(C)C	-9.18
Cc1ccc2cccnc2c1	-5.9

Compound	activity, negative = cytotoxicity [%]
CCCCCCO	-7.94
CC(=O)Nc1ccccc1C	-17.2
CC(C)(c1cc(Br)c(OCC(Br)CBr)c(Br)c1)c1cc(Br)c(OCC(Br)CBr)c(Br)c1 (centres undefined)	-18.1
COc1ccc(N=[N+]([O-])c2ccc(OC)cc2)cc1	-10.3
CNc1ccccc1	-7.24
ClC/C=C/CCl	-29.4
O=C(Cl)c1cccc([N+](=O)[O-])c1	-19.9
CC(=C/C=C/C(C)=C/C=C/C=C(C)/C=C/C=C(C)/C=C/C(=O)O)/C=C/C(=O)O	-25.8
Cc1cccc(C(=O)O)c1	-4.05
Cc1ccc2ncccc2c1	-8.17
Nc1cccc(C(F)(F)F)c1	-12
O=Cc1ccc(C(=O)O)cc1	-8.86
CC(=O)c1cccc([N+](=O)[O-])c1	-16.3
CNC(=O)c1ccccc1	3.88
O=[N+]([O-])c1cccc(C(F)(F)F)c1	-5.89
CCC(C)(C)OC	-17.6
NC(N)=S	-5.63
